The results in this text go back to PubChem BioAssay (NCATS).

Where “and” joins values, the source holds several entries; their conditions need not be identical. Identical values can stand only once.

The nature of the assay: qHTS profiling for inhibitors of Plasmodium falciparum (3D7) proliferation (AID 743322).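 Note: infected erythrocytes exposed to compound for 72 h before lysis; 100% = DMSO vehicle wells and 0% = 0.29 µM artemisinin.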 The settings on record: P. falciparum 3D7 proliferation; at 28.7 µM (top of the series). From the text:
Plasmodium falciparum is a virulent malarial parasite that kills 1-2 million people worldwide each year. Transmitted by mosquitoes, the sporozoite form of the parasite enters the blood stream to infect hepatocytes, where they become merozoites that infect red blood cells (erythrocytes). Within erythrocytes, merozoites begin a […] cycle of growth and division, after which the parasite is released to infect new red blood cells. Gametocytes, which form within erythrocytes as well, circulate in the bloodstream and are ingested by the mosquito, thereby completing the life cycle. To profile malarial isolates for differential chemical responses and to identify inhibitors of malarial growth, an assay that measures P. falciparum growth and replication within erythrocytes was employed. This assay uses a DNA binding fluorescent dye (SYBR Green) to detect parasite DNA following cell lysis. Because mature erythrocytes lack DNA, only Plasmodium-derived DNA is detected.
The SYBR Green viability assay was adapted from a method described previously (Plouffe et al., 2008). For screening 3 ul culture medium was dispensed into 1536 well black clear bottom plates (Aurora Biotechnologies) using a Multidrop Combi (Thermo Fisher Scientific Inc.), 23 nL compounds in DMSO were added by a pin tool (Kalypsys), and 5 ul of erythrocytes infected with P. falciparum (0.3% parasitemia, 2.5% hematocrit final concentration) were added. The plates were incubated at 37 C in a humidified incubator in 5% CO2 for 72 h, and 2 ul lysis buffer (20 mM Tris HCl, 10 mM EDTA, 0.16% saponin, 1.6% triton X, 10X SYBR Green I supplied as 10,000X […] by Invitrogen) was added to each well. The plates were mixed for 25 sec with gentle shaking and incubated overnight at room temperature in the dark. The following morning, fluorescence intensity at 485(14) nm excitation and 535(25) nm emission wavelengths was measured on an EnVision (Perkin Elmer) plate reader. Plate reads were normalized relative to the control inhibitor (0.29 uM artemisinin) and vehicle (DMSO) wells present on each plate and then corrected by an algorithm using vehicle-only control plates at the beginning and end of the compound plate stack.
A general note: qHTS replaces the single test concentration by a dilution series.
With `COc1cc2nc(-c3ccc(N4CCN(C)CC4)cc3)nc(NCCN3CCOCC3)c2cc1OC`, the remaining parasite growth % (stronger effect = lower value) was -1.55%.
In the case of `CC(=O)Nc1ccc([C@H](C)C(=O)Nc2ncc(C(C)C)s2)cc1` it was 95.5%; in that of `CC(C)(C(=O)NCC(F)(F)C(F)(F)F)C(=O)N[C@@H]1C(=O)Nc2ccccc2-c2ccccc21`, 5.09%.
For `C[C@@H]1CCN(C(=O)CC#N)C[C@H]1N(C)c1ncnc2[nH]ccc12` the value was 89.8%; for `O=c1cc(CN2CCOCC2)occ1OCCCCCSc1ccnc2cc(C(F)(F)F)ccc12`, 28.8%.
For `CC[C@H]1OC(=O)[C@H](C)[C@@H](O[C@H]2C[C@@](C)(OC)[C@@H](O)[C@H](C)O2)[C@H](C)[C@@H](O[C@@H]2O[C@H](C)C[C@H](N(C)C)[C@@H]2O)[C@](C)(O)C[C@@H](C)CN(C)[C@H](C)[C@@H](O)[C@]1(C)O` the value was 11.3%.
For `OC[C@H]1O[C@@H](n2cnc3c2NC=NC[C@@H]3O)C[C@H]1O`, the remaining parasite growth % (stronger effect = lower value) stood at 97.1%.
For `CCOc1ccc(Nc2nc(-c3c(C)nc4ccccn34)cs2)cc1` the value was 2.43%.
In the case of `CN(C)Cc1ccc(-c2nc3cccc4c3n2CCNC4=O)cc1` it was 86.1%; in that of `CCOC(CN1C(=O)[C@](CC(=O)Nc2ccc(C)cc2)(NC(=O)Nc2ccc(C)cc2)c2ccccc21)OCC`, 4.05%; in that of `COc1cc2ncnc(-n3nc(-c4ccccn4)nc3N)c2cc1OC`, 68.8%.
In the case of `Cc1nc(N)sc1-c1ccnc(Nc2ccc(N3CCOCC3)cc2)n1` it was 2.54%.
Take `CC(C)[C@H](CO)Nc1nc(Nc2ccc(C(=O)O)c(Cl)c2)c2ncn(C(C)C)c2n1`: the remaining parasite growth % (stronger effect = lower value) is 41.8%.
In the case of `O=C(O)CCC1CCC(c2cc(F)ccc2F)(S(=O)(=O)c2ccc(Cl)cc2)CC1` (stereo not given) it was 23.3%; in that of `COc1cccc2c1CCCC2CCCN1CCN(C2CCCCC2)CC1` (stereo not given), -0.577%.
For `NC(CO)(CO)CCc1ccc(Sc2cccc(OCc3ccccc3)c2)cc1Cl` the value was -0.423%.
On to `COc1ccc(C2CC(c3ccccc3)=NN2c2ccc(S(N)(=O)=O)cc2)cc1` (stereo not given), for which the remaining parasite growth % (stronger effect = lower value) was 23.3%.
In the case of `CC(C)(C)COc1ccc(-n2cc(C(=O)O)cn2)cc1C#N` it was 28.3%.
For `O=c1cc(N2CCOCC2)oc2c(-c3cccc4c3sc3ccccc34)cccc12`, the remaining parasite growth % (stronger effect = lower value) was found to be 3.79%.
In the case of `N#Cc1ccc(NC(=O)Nc2ccccc2Br)c2n[nH]nc12` it was 66.9%.
For the compound `CO[C@H]1C=CC=C(C)C(=O)NC2=CC(=O)C(NCCN(C)C)=C(C[C@@H](C)C[C@H](OC)[C@@H](O)[C@@H](C)C=C(C)[C@@H]1OC(N)=O)C2=O`, the remaining parasite growth % (stronger effect = lower value) was -0.553%.
In the case of `COc1ncc(-c2ccc3nccc(-c4ccnnc4)c3c2)cc1NS(=O)(=O)c1ccc(F)cc1F` it was -1.12%.
For `COc1cc(N2CCC(N3CCN(C)CC3)CC2)ccc1Nc1ncc(Cl)c(Nc2ccccc2S(=O)(=O)C(C)C)n1`, the remaining parasite growth % (stronger effect = lower value) was -0.393%.
In the case of `O=C(N[C@@H](c1ccccc1)[C@@H]1CCCCN1)c1cccc(C(F)(F)F)c1Cl`, the remaining parasite growth % (stronger effect = lower value) was found to be 52.4%.
In the case of `CCc1ccc(OCc2ccccc2C(=O)Nc2ccc3nc(C)cc(N)c3c2)cc1` it was -0.867%; in that of `CC(C)(C)c1cc(C(=O)O)c(NC(=O)Nc2ccc3[nH]ncc3c2)s1`, 97%.
Take `CO[C@@H](C(=O)N1Cc2[nH]nc(NC(=O)c3ccc(N4CCN(C)CC4)cc3)c2C1)c1ccccc1`: the remaining parasite growth % (stronger effect = lower value) worked out at 5.46%.
In the case of `CN(C)C1CCN(C(=O)c2ccc(NC(=O)Nc3nc(N4CCOCC4)nc(N4CCOCC4)n3)cc2)CC1` it was 0.246%.
Consider `O=C(Nc1ccccc1-c1cn2c(CN3CCNCC3)csc2n1)c1cnc2ccccc2n1`, for which the remaining parasite growth % (stronger effect = lower value) is -2.01% and -0.108%.
In the case of `CC(C)(C)C(=O)Oc1ccc2c(c1)nc(NC(=O)c1cccc([N+](=O)[O-])c1)n2CCCO` it was 92%.
For `O=C1C(Cl)=C(NCCN2CCOCC2)C(=O)c2ncccc21` the value was 34.6%; for `CC1=C(/C=C/C(C)=C/C=C/C(C)=C/C(=O)Nc2ccc(O)cc2)C(C)(C)CCC1`, 14.1%; for `c1ccc2c(-c3cnn4cc(-c5ccc(N6CCNCC6)cc5)cnc34)ccnc2c1`, -1.65%.
In the case of `CO[C@H]1C[C@@H]2CC[C@@H](C)[C@@](O)(O2)C(=O)C(=O)N2CCCC[C@@H]2C(=O)O[C@H]([C@H](C)C[C@@H]2CC[C@H](OCCO)[C@H](OC)C2)CC(=O)[C@H](C)C=C(C)[C@@H](O)[C@@H](OC)C(=O)[C@H](C)C[C@H](C)C=CC=CC=C1C` it was -1.41%; in that of `CC(C)C(=O)Nc1ncc(-c2cc(C(F)F)nn2-c2c(Cl)cccc2Cl)s1`, 0.0648%; in that of `CC(=O)N(C)C1(c2ccccc2)CCN(CCC[C@]2(c3ccc(Cl)c(Cl)c3)CCCN(C(=O)c3ccccc3)C2)CC1`, -0.589%.
As to `O=C(Nc1cc(Cl)cc2c1[nH]c1cnccc12)c1cccnc1`, the remaining parasite growth % (stronger effect = lower value) is -0.264%.
For `O=C(O)c1ccc(-c2cc3cccnc3c(-c3ccc4nonc4c3)n2)cc1` the value was 98.1%.
For `Cc1ccc(F)c(NC(=O)Nc2ccc(-c3cccc4[nH]nc(N)c34)cc2)c1` the value was 81.3%; for `Clc1ccc(-c2nc3sccn3c2C=NOCc2ccc(Cl)c(Cl)c2)cc1`, 110%.
